Measured values published in article PMC5540273 (PLoS ONE, 2017).

Legend:
Settings in all cases: concentration: 1 μM, replicates: in singlicate; n = 1
CSNK1A1 = tested on: CSNK1A1
CSNK1D = tested on: CSNK1D
CSNK1E = tested on: CSNK1E
CSNK1G1 = tested on: CSNK1G1
CSNK1G2 = tested on: CSNK1G2
CSNK1G3 = tested on: CSNK1G3
CSNK2A1 = tested on: CSNK2A1
CSNK2A2 = tested on: CSNK2A2
CTK = tested on: T1, CTK
T1 construct: gene MATK

DAPK1 = tested on: DAPK1
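Further: KINOMEscan kinase panel screen.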

Compound | %Inh (CSNK1A1) [%] | %Inh (CSNK1D) [%] | %Inh (CSNK1E) [%] | %Inh (CSNK1G1) [%] | %Inh (CSNK1G2) [%] | %Inh (CSNK1G3) [%] | %Inh (CSNK2A1) [%] | %Inh (CSNK2A2) [%] | %Inh (CTK) [%] | %Inh (DAPK1) [%]
COc1ccccc1CNC(=O)c1cc(C(=O)c2ccccc2C)c[nH]1 [GSK364507] | 0 | 28 | 20 | 15 | 0 | 9 | 0 | 100 | 0 | 0
CCn1c(-c2ccccn2)nc2cnccc21 [SB-736398] | 0 | 0 | 4 | 0 | 0 | 0 | 0 | 0 | 0 | 0
CN1C(=O)C(Nc2ccc(Cl)c(C(=O)O)c2)=C(c2ccc(Cl)cc2)C1=O [SB-404290] | 0 | 0 | 38 | 0 | 0 | 15 | 18 | 7 | 0 | 0
O=C(Nc1n[nH]c2cc(-c3cccc(F)c3F)ccc12)C1CC1 [SB-733894] | 16 | 17 | 0 | 0 | 4 | 0 | 0 | 29 | 56 | 20
CC(C)(C)c1ccc(C(=O)Nc2cn3cc(-c4cccnc4)ccc3n2)cc1 | 41 | 78 | 92.4 | 10 | 24 | 21 | 22 | 17 | 12 | 40
Cc1c(O)cccc1Nc1ccnc2ccc(C(F)(F)F)cc12.Cl [GW466413] | 0 | 0 | 22 | 0 | 0 | 0 | 0 | 0 | 0 | 0
Cc1cc(N2Cc3ccccc3C2)nc(Nc2ccc(S(=O)(=O)N3CCOCC3)cc2)n1.Cl [GSK1669917] | 0 | 0 | 4 | 0 | 0 | 19 | 2 | 7 | 0 | 0
Fc1cc(Cl)ccc1Nc1ccnc2cc(-c3ccc(CN4CCCCC4)o3)ccc12 [GW560116] | 0 | 7 | 46 | 11 | 0 | 23 | 0 | 94.6 | 0 | 1
Cl.Oc1ccc(-c2nc(-c3ccccc3)[nH]c2-c2ccncc2)cc1 [SB-428218] | 0 | 37 | 28 | 18 | 0 | 0 | 0 | 0 | 0 | 3
Cn1ccc2ncnc(Oc3ccc(NC(=O)Nc4ccccc4)cc3)c21 | 4 | 13 | 5 | 0 | 11 | 0 | 14 | 0 | 0 | 11
Cc1cccc(-c2nc(-c3ccc(S(C)(=O)=O)cc3)sc2-c2ccnc(NCCc3ccccc3)c2)c1 | 0 | 1 | 8 | 5 | 1 | 0 | 0 | 28 | 0 | 0
Cc1cccc(-c2nc(Nc3ccc4[nH]ncc4c3)c3ccccc3n2)n1 [GW857175] | 0 | 28 | 28 | 15 | 0 | 18 | 94 |  | 18 | 10
Cc1ccccc1-n1cnc2c(N)ncnc21 [SKF-97510] | 0 | 5 | 11 | 0 | 0 | 0 | 0 | 0 | 0 | 94.8
Cl.O=C(Nc1cccc(-c2nn3ncccc3c2-c2ccnc(Nc3cccnc3)n2)c1)c1c(F)cccc1F [GSK312879] | 0 | 15 | 24 | 8 | 0 | 15 | 1 | 0 | 25 | 2
Nc1ncnc2[nH]c(-c3ccccc3)nc12 [AH5015] | 0 | 21 | 14 | 11 | 0 | 9 | 29 | 100 | 5 | 4
COc1cc(Nc2nccc(N3CCC(NC(=O)Nc4cc(C)ccc4C)C3)n2)cc(OC)c1OC (stereo not drawn) [GSK1379762] | 3 | 0 | 13 | 1 | 0 | 22 | 25 | 0 | 8 | 0
